Cycloheximide cs = Cycloheximide Counterscreen for Small Molecule Inhibitors of Shiga Toxin | cell reporter, cycloheximide protein synthesis inhibition counterscreen | max response, % | 12% of 300,000 active | AID 2314, 2010; in the data active = max response mostly above about 13%, no sharp cut-off; inactive = mostly below about 14%; note: read at 38.3 µM for the half of the compounds with a filed dose; 0% is about no effect
Sm TGR block = qHTS Assay for the Inhibitors of Schistosoma Mansoni Peroxiredoxins. Schistosoma mansoni thioredoxin glutathione reductase (TGR), Q962Y6. purified TGR, DTNB reduction, TNB absorbance 405 nm. Potency, µM (doses to about 114 µM), inactives show at the highest dose activity change, negative = inhibition, hits mostly inhibitors. 3% of 360,000 active; active = well fitted inhibition curve with a large enough effect; inconclusive = small, poorly fitted or top-dose-only effect; inactive = no such curve, though single readings can be large or run the other way; note: potency is the fitted concentration of half-maximal effect; % is set by controls: 0 for no effect and ±100 for the full control effect; nearly all actives have a fitted effect of over 60% in size
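Kinetic colorimetric format: TGR-catalysed, NADPH-driven DTNB reduction monitored via TNB absorbance. Enzyme dispensed at 20 nM; compound exposure 15 min at room temperature before reaction start.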
Shiga toxin inh = A qHTS for Small Molecule Inhibitors of Shiga Toxin. Vero cells, Shiga toxin protein synthesis inhibition reporter. inhibition, % at 38.7 µM. 9.2% of 290,000 active. AID 2315, 2010; in the data active = inhibition mostly above about 28%, no sharp cut-off; inactive = mostly below about 43%; note: 0% is about no effect
FMDV inh = High Throughput Screening for Foot and Mouth Disease Virus Antivirals; FMDV antiviral cell-based qHTS; Potency, µM (top dose mostly 57.9 µM), for inactives: top-dose activity change, negative = inhibition, actives largely listed as inhibitors; 1.2% of 410,000 active; calls by dose curve; tested in HEK293T cells; note: read-out not given here; potency is the fitted concentration of half-maximal effect; % is set by controls: 0 for no effect and ±100 for the full control effect; nearly all actives have a fitted effect of over 45% in size
* hit, by the source's call. Compounds with a hit are over-represented: about 12% of the library has one in this group of screens.

Results for O=C1CCC(=O)N1CN(C(=O)c1ccco1)c1ccc(Cl)c(Cl)c1 ?
Cycloheximide cs: -2; Sm TGR block: 11%; Shiga toxin inh: 18; FMDV inh: 8%

How did COc1ccc(NC(=O)Nc2ccccn2)cc1OC do in these assays?
Cycloheximide cs: 34*; Sm TGR block: 8%; Shiga toxin inh: 62*; FMDV inh: 63%

What do the screens show for `CC(=O)c1ccc(OCCCC(=O)Nc2ccc(Cl)c(S(=O)(=O)N3CCOCC3)c2)cc1`?
FMDV inh: 16µM*

What do the screens show for `NNC(=O)CSc1cccc2cccnc12`?
Cycloheximide cs: -2; Sm TGR block: 2%; Shiga toxin inh: -3; FMDV inh: -3%

How did COc1ccc(NC2=C(Cl)C(=O)N(CCc3ccccc3)C2=O)cc1 do in these assays?
Cycloheximide cs: 26*; Sm TGR block: -3%; Shiga toxin inh: 53; FMDV inh: 49%

How did COc1ccc(OC(=O)c2cnc3n(c2=O)CCS3)cc1 do in these assays?
Cycloheximide cs: 15*; Sm TGR block: -7%; Shiga toxin inh: 26; FMDV inh: 33%

How did COC(=O)c1ccc(/C=C(\C#N)C(=O)NC(C)c2ccccc2)cc1 (stereo not given) do in these assays?
Cycloheximide cs: -2; Sm TGR block: -23%; Shiga toxin inh: -5; FMDV inh: inconclusive

Results for O=[N+]([O-])c1cc([N+](=O)[O-])c2cccnc2c1Oc1ccccc1O ?
Cycloheximide cs: 1; Sm TGR block: 0.28µM*; Shiga toxin inh: 0; FMDV inh: 16µM*

How did O=C(CSc1ccc(-c2ccco2)nn1)c1ccc(F)cc1 do in these assays?
Cycloheximide cs: 29*; Sm TGR block: 20µM*; Shiga toxin inh: active; FMDV inh: 13%

Results for COc1cc(/C=N/NC(=O)c2cc(-c3ccco3)nc3ccccc23)cc(OC)c1O ?
Cycloheximide cs: 9; Sm TGR block: 45µM*; Shiga toxin inh: 4; FMDV inh: -20%

What do the screens show for `COc1cccc(NC(=O)CN2CCSc3ccccc32)c1`?
Cycloheximide cs: 7; Sm TGR block: -12%; Shiga toxin inh: 0; FMDV inh: 6%

How did COc1ccc2c(CNCCc3ccccc3OC)c(C(=O)O)n(Cc3ccc(F)cc3Cl)c2c1 do in these assays?
Sm TGR block: -8%; FMDV inh: -5%

How did Cc1ccc(CNC(=O)Cn2c(=O)ccc3cc(S(=O)(=O)N4CCC(C)CC4)ccc32)cc1 do in these assays?
Sm TGR block: 20%; FMDV inh: -22%

Results for O=C(COc1ccc(F)cc1)Nc1ccccc1C(=O)OCc1cc(=O)n2nc(C3CC3)sc2n1 ?
Sm TGR block: 3%; FMDV inh: -22%

What do the screens show for `O=C(Cc1cccs1)NNC(=S)NCc1ccco1`?
Cycloheximide cs: -1; Sm TGR block: -16%; Shiga toxin inh: -7; FMDV inh: -9%

What do the screens show for `COc1cc2c(cc1OC)C(c1cc(OC)c(OC)cc1[N+](=O)[O-])N(C(C)=O)CC2` (stereo not given)?
Cycloheximide cs: 2; Sm TGR block: 89µM*; Shiga toxin inh: 16; FMDV inh: -2%

Results for CC(C)CN(C(=O)c1ccc(=O)n(C)n1)c1nc2ccccc2s1 ?
Cycloheximide cs: 15*; Sm TGR block: -1%; Shiga toxin inh: 17; FMDV inh: 19%

Results for O=C(NCCc1ccccc1)C(c1cccs1)N(C(=O)c1csnn1)C1CC1 (stereo not given) ?
Cycloheximide cs: -4; Sm TGR block: 0%; Shiga toxin inh: -13; FMDV inh: -8%

What do the screens show for `O=C(N/N=C\c1cn(-c2ccccc2)nc1-c1ccccc1)c1ccc2c(c1)OCO2`?
Cycloheximide cs: 16*; Sm TGR block: 2%; Shiga toxin inh: 23; FMDV inh: -10%

How did CCOc1ccc(C(=O)Nc2nnc(SCC(=O)NCC3CCCO3)s2)cc1 (stereo not given) do in these assays?
Cycloheximide cs: 38*; Sm TGR block: 1%; Shiga toxin inh: 48; FMDV inh: -17%

How did O=C(Nc1cccc(-c2cn3c(n2)SCC3)c1)c1ccc2c(c1)OCO2 do in these assays?
Cycloheximide cs: 31; Sm TGR block: -11%; Shiga toxin inh: 116*; FMDV inh: -5%

How did CCN(CC)C(=S)SCC(=O)c1ccccc1 do in these assays?
Cycloheximide cs: 62*; Sm TGR block: 1%; Shiga toxin inh: 68*; FMDV inh: 5%

What do the screens show for `COc1ccccc1OCC(=O)NNC(=O)c1cnccn1`?
Cycloheximide cs: 2; Sm TGR block: 27%; Shiga toxin inh: -3; FMDV inh: 4%

What do the screens show for `Cc1ccc(-c2cc(NC(=O)c3ccccc3)on2)cc1`?
Cycloheximide cs: 23*; Sm TGR block: 3%; Shiga toxin inh: 94*; FMDV inh: 0%

How did CCCC(=O)Nc1ccccc1C(=O)OCc1cc(=O)n2nc(C(C)C)sc2n1 do in these assays?
Sm TGR block: -9%; FMDV inh: 5%

What do the screens show for `Cc1nn(-c2ccc(N3CCCC3)nn2)c(C)c1CCC(=O)Nc1ccc(F)cc1F`?
Sm TGR block: -4%; FMDV inh: 0%

Results for COc1ccc(NC(=O)c2oc3ccccc3c2NC(=O)c2ccco2)cc1 ?
Cycloheximide cs: 47*; Sm TGR block: -10%; Shiga toxin inh: 35*; FMDV inh: -3%

What do the screens show for `COc1ccc(CNC(=O)CS(=O)(=O)c2cccc3nsnc23)cc1`?
Sm TGR block: -4%; FMDV inh: -3%

How did Cc1ccc(S(=O)(=O)c2c(N)n(Cc3ccco3)c3nc4ccccc4nc23)cc1C do in these assays?
Cycloheximide cs: -3; Sm TGR block: 10µM*; Shiga toxin inh: -12; FMDV inh: 41%

Results for Cc1cnc(NC(=O)CC(C)c2ccccc2)s1 (stereo not given) ?
Cycloheximide cs: 28*; Sm TGR block: 10%; Shiga toxin inh: 60*; FMDV inh: 3%

Results for COc1ccccc1N1CCN(/N=C/c2ccc(OC)c(OC)c2OC)CC1 ?
Cycloheximide cs: 16; Sm TGR block: -5%; Shiga toxin inh: 25; FMDV inh: -2%

What do the screens show for `CCOC(=O)c1cc(-c2ccc(OC)cc2)n[nH]1`?
Cycloheximide cs: 69*; Sm TGR block: 14%; Shiga toxin inh: 101*; FMDV inh: 77%

Results for O=C(NCC1CC1(Cl)Cl)Nc1ccc(Cl)c(Cl)c1 (stereo not given) ?
Cycloheximide cs: 15; Sm TGR block: 3%; Shiga toxin inh: 94*; FMDV inh: 0%

What do the screens show for `COc1cccc(CNC(=O)c2ccc3c(c2)nc2n3CCC(C)C2)c1OC` (stereo not given)?
Sm TGR block: 3%; FMDV inh: 17%

How did Cc1ccc(N2C(=O)CS(=O)C(c3ccccc3)C2=O)cc1C (stereo not given) do in these assays?
Cycloheximide cs: 28*; Sm TGR block: 1.1µM*; Shiga toxin inh: 65*; FMDV inh: 45%

Results for NC(c1ccccc1)c1csc(Nc2ccccn2)n1 (stereo not given) ?
FMDV inh: 16%

How did O=C(c1ccc2c(c1)OCO2)N1CCOc2ccc(CN3CCC(Oc4cccnc4)CC3)cc2C1 do in these assays?
FMDV inh: -13%

What do the screens show for `NC(=O)C1CCN(Cc2cccc(OCc3ccccc3)c2)CC1`?
Cycloheximide cs: 0; Sm TGR block: 6%; Shiga toxin inh: 5; FMDV inh: -7%

Results for Cc1cc(C)c(CN2CCN(C(=O)Cn3cnc4c(NCc5ccccc5)ncnc43)CC2)c(C)c1 ?
FMDV inh: 8.9µM*

Bioassay records from PubChem BioAssay.
